Compounds with a hit are over-represented: about 4.8% of the library has one in this group of screens.
HepG2 tox: counter-screen for TGF-b inhibitors: cytotoxicity in HepG2 cells; HepG2 CAGA-GFP viability, ATP luminescence, 18 h; Potency, µM (doses to about 46.1 µM), actives largely listed as cytotoxic; hit rate 0.76% among 410,000; AID 588856
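CellTiter-Glo luminescence gave cytotoxicity after 18 hours at 37 degrees C. The cells were HepG2 CAGA-GFP in 1% FBS DMEM, stimulated with 500 pg/mL TGF-beta after compound addition. %Activity was normalised to no-cell wells (complete cell-killing) and DMSO (no toxicity), and curves were fitted and classified.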
DRD3 antagonist: antagonists of human D3 dopamine receptor. max response, negative = inhibition, %. hit rate 2.5% among 360,000. P35462. D3R cells, DiscoveRx beta-arrestin luminescence, antagonist mode; hits give low values. AID 652054; in the data active = max response below about -50%; inconclusive = no clear call, values can overlap the other calls
Target sequence (P35462 whole entry, looked up): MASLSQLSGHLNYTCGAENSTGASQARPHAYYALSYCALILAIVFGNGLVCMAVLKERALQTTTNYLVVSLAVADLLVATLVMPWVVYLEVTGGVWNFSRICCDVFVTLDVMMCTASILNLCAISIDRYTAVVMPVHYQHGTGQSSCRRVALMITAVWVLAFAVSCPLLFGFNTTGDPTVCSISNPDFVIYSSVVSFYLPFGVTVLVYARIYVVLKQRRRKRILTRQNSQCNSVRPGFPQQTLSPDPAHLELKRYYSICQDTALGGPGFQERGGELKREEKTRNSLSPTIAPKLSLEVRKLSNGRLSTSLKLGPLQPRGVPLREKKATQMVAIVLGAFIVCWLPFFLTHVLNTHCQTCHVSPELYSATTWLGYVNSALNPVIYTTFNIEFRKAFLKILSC
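Cells plated overnight at 1500 cells/well, then exposed to library compounds with dopamine controls for 90 minutes at 37 degrees C. DiscoveRx reagent added for 30–60 minutes at room temperature; luminescence read, quantitative HTS format.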
TGFb SMAD3 inh: blocks TGF-b signaling. HepG2 CAGA-GFP TGF-b/SMAD3 reporter, GFP fluorescence, 18 h; TGF-beta stimulated, 500 pg/mL final. Potency, µM (series often up to 46.1 µM), actives largely listed as inhibitors. hit rate 1.2% among 410,000. AID 588855; note: nearly all actives have a fitted effect of over 65% in size
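Per well, imaged GFP fluorescence of HEPG2 CAGA-GFP cells gives the signal; cells get compound, then TGF-beta (500 pg/mL final), 18 h at 37 degrees C; %Activity versus -TGF-beta and +DMSO controls.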
ATXN2 expr inh: ATXN2 expression inhibition; HEK-293 ATXN2-luciferase reporter, luminescence, 24 h; Potency, µM (highest dose often 57 µM), most hits filed as inhibitors; hit rate 0.72% among 360,000; AID 1745845; note: nearly all actives have a fitted effect of over 55% in size
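ATXN2-luciferase reporter cells (luciferase flanked by upstream and downstream ATXN2 gene portions) were treated 24 h at 37 °C with compounds at up to 57 uM. SteadyGlo luminescence gave expression; GF-AFC fluorescence gave viability.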
DRD3 agonist: agonists of human D3 dopamine receptor; D3R DiscoveRx beta-arrestin cells, luminescence, 90 min; max activation, %; hit rate 0.58% among 410,000; AID 652048; in the data active = max activation above about 30%
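Agonist mode: compounds and dopamine controls were applied to plated cells for 90 min at 37 degrees C after an overnight attachment at 1500 cells/well. Luminescent read-out followed 30 - 60 minutes at room temperature with DiscoveRx detection reagent.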
ATXN viability: reduces viability in counter-screen for ATXN expression inhibitors; S2 cells (HEK-293 line with an ATXN2-luciferase reporter) viability, CellTiter-Fluor protease fluorescence, 24 h; Potency, µM (titrated, usually from 56.7 µM), usual class: cytotoxic; hit rate 0.49% among 400,000; note: nearly all actives have a fitted effect of over 40% in size
Large screens that a line does not name were inactive; ! = not active in a repeat. Unless noted, calls come from the whole dose curve; as a rule, active = well fitted curve in the direction sought with a large enough effect; inconclusive = small, poorly fitted or top-dose-only effect, or another doubt; inactive = no such curve, though single readings can be large; an effect the other way counts as inactive or inconclusive.

Cc1cc(C)nc(NC(=O)c2ccc([N+](=O)[O-])o2)n1	TGFb SMAD3 inh inconclusive, ATXN viability inconclusive
Cc1ccc(S(=O)(=O)c2nnn3c2nc(NC(C)C)c2sccc23)cc1	HepG2 tox 16µM, TGFb SMAD3 inh 10µM (no result: DRD3 antagonist, ATXN2 expr inh, ATXN viability)
Cc1nn(CC(=O)NC2CC2)c(=O)c2cc3cc(F)ccc3n12	none (no result: DRD3 antagonist)
O=[N+]([O-])c1ccc(CN2CCC(Cc3ccccc3)CC2)cc1	DRD3 antagonist inconclusive, ATXN viability inconclusive (no result: ATXN2 expr inh)
Cc1ccc(S(=O)(=O)N2CCCc3cc(NS(=O)(=O)c4ccccc4)ccc32)cc1	TGFb SMAD3 inh 16µM (no result: DRD3 antagonist, ATXN viability)
CCOc1ccc(OCC(=O)c2c(O)c3ccccc3oc2=O)cc1	none
CC(NC(=O)c1cnn2c1NC(=C1CC1)C=C2C(F)F)c1ccncc1 (configuration not stated)	none (no result: DRD3 antagonist, ATXN2 expr inh, DRD3 agonist, ATXN viability)
O=[N+]([O-])c1cc(S(=O)(=O)Nc2ccccc2)ccc1-n1nnc2ccccc21	DRD3 antagonist -61
CCOc1ccccc1C(=O)NCCN1CCC(n2c(=O)[nH]c3ccccc32)CC1	ATXN2 expr inh inconclusive, ATXN viability inconclusive (no result: HepG2 tox, TGFb SMAD3 inh)
COc1cc2c(=O)n(CCCN3CCOCC3)c(=S)[nH]c2c(OC)c1OC	DRD3 antagonist -83
O=C(Nc1c(Cl)ccc2nsnc12)c1ccc(Br)o1	none (no result: ATXN2 expr inh)
Cc1ccc2cc(CN(CCN3CCCC3)C(=O)Nc3ccc(F)cc3)c(=O)[nH]c2c1C	DRD3 antagonist -78, ATXN viability inconclusive
COc1ccc(-c2c(-c3ccc(O)cc3O)n[nH]c2C)cc1OC	none
Nc1ccc(SC(F)(F)F)cc1C(=O)c1ccccc1	TGFb SMAD3 inh 12.6µM
O=[N+]([O-])c1cc(-c2nc(-c3ccccc3)no2)ccc1NC1CCCCC1	none (no result: DRD3 antagonist)
C(=NN=C1c2ccccc2-c2ccccc21)c1c[nH]c2ccccc12	TGFb SMAD3 inh inconclusive, ATXN viability 19µM
Cc1[nH]c2ccccc2c1C(=O)COC(=O)c1ccccc1SCC(=O)N1CCCC1	none (no result: DRD3 antagonist, ATXN2 expr inh, DRD3 agonist, ATXN viability)
C=CCNC(=O)CSc1nc2ccccc2c(=O)n1CCc1ccc(OC)c(OC)c1	none
CCC(=O)NC(c1ccco1)c1cc(Br)c2cccnc2c1O (configuration not stated)	TGFb SMAD3 inh 4µM, ATXN2 expr inh 5µM, ATXN viability inconclusive (no result: DRD3 antagonist, DRD3 agonist)
C=C1C(=O)C23C(O)C1CCC2C12CCCC(C)(COC(C)=O)C1C(O)C3(O)OC2 (configuration not stated)	HepG2 tox 3.2µM, DRD3 antagonist -95, TGFb SMAD3 inh 2µM, ATXN2 expr inh inconclusive, ATXN viability 7.1µM
Cc1ccc(NC(=O)c2oc3ccc(S(=O)(=O)N4CCC5(CC4)OCCO5)cc3c2C)c(C)c1	TGFb SMAD3 inh inconclusive (no result: DRD3 antagonist, ATXN2 expr inh, ATXN viability)
COc1ccccc1CN1CCC2(CC1)c1ccccc1[C@@H](NC(=O)c1ccco1)[C@@H]2OC	none (no result: HepG2 tox, DRD3 antagonist, TGFb SMAD3 inh, ATXN2 expr inh, DRD3 agonist)
Cc1ccc(C(c2sc3nc(-c4ccco4)nn3c2O)N2CCOCC2)cc1 (configuration not stated)	none (no result: DRD3 antagonist)
CC1(C)CC(=O)c2c(O)cc(OCC(=O)Nc3ccc(CCO)cc3)cc2O1	DRD3 agonist 34
CN1C(=O)/C(=C/c2cccc(Cl)c2)Sc2ccc(C(=O)N3CCCC3)cc21	TGFb SMAD3 inh inconclusive, DRD3 agonist 39, ATXN viability inconclusive (no result: ATXN2 expr inh)
Cc1ccc(NC(=O)/C=C/c2ccc(S(=O)(=O)N3CCOCC3)cc2)cc1S(=O)(=O)N(C)C	DRD3 antagonist -111, ATXN2 expr inh 28µM, ATXN viability inconclusive
O=C1CC(C(=O)N2CCCC(c3nc(-c4ccncc4)ncc3-c3ccccc3)C2)C2(CCCCC2)O1 (configuration not stated)	none (no result: HepG2 tox, DRD3 antagonist, TGFb SMAD3 inh, ATXN2 expr inh, DRD3 agonist)
C=Cc1ccc(Cn2ccn(-c3ccc(F)c(F)c3)c(=O)c2=O)cc1	none (no result: DRD3 antagonist, ATXN2 expr inh, ATXN viability)
C/C(=N\Nc1ccc(Cl)cc1)c1ccccn1	none
COc1cc2c(cc1OC)[C@H](Cc1ccc(O)cc1)NCC2	DRD3 antagonist -62, TGFb SMAD3 inh inconclusive, ATXN viability inconclusive
CCN(C[C@H]1N[C@@](CC)(C(=O)OC)[C@H]2C(=O)N(Cc3ccccc3)C(=O)[C@@H]12)C(=O)c1ccc(C(C)(C)C)cc1	TGFb SMAD3 inh inconclusive, ATXN2 expr inh inconclusive, ATXN viability 16µM
O=[N+]([O-])c1cc2c(cc1CN1CCN(c3ccccc3F)CC1)OCO2	DRD3 antagonist -52
CO/N=C(\C(=O)N[C@@H]1C(=O)N2C(C(=O)[O-])=C(C[n+]3cccc4c3CCC4)CS[C@H]12)c1csc(N)n1	none (no result: HepG2 tox, DRD3 antagonist, TGFb SMAD3 inh, ATXN2 expr inh, ATXN viability)
COc1cc(OC)c2c(-c3cccc(-c4ccc(N(C)C)cc4)c3)cc(=O)oc2c1	TGFb SMAD3 inh 1.1µM
COc1cc(CNC(=O)c2cc(-c3ccc(OC)cc3C)n[nH]2)cc(OC)c1	none
C=C(C)COc1ccc(-c2[nH]ncc2Oc2ccccc2OC)c(O)c1	DRD3 antagonist inconclusive, TGFb SMAD3 inh inconclusive, ATXN viability inconclusive
COc1cccc(C(=O)N(Cc2cc3cc4c(cc3nc2N(C)C)OCO4)CC2CCCO2)c1 (configuration not stated)	none (no result: HepG2 tox, DRD3 antagonist, TGFb SMAD3 inh, ATXN2 expr inh, DRD3 agonist)
Cc1ccc(Nc2ncnc3onc(C)c23)cc1Cl	none (no result: DRD3 antagonist)
N#Cc1ccccc1OCCCN1CCC(Cc2ccccc2)CC1	DRD3 antagonist -109.3 (no result: ATXN2 expr inh)
c1ccc(CN2CCN(Cc3c[nH]c4ccccc34)CC2)cc1	DRD3 antagonist -59.8
NC(=S)NN=Cc1nccc2c(C(F)(F)C(F)(F)C(F)(F)F)cccc12	DRD3 antagonist inconclusive, TGFb SMAD3 inh 1.4µM (no result: ATXN2 expr inh, ATXN viability)
Cc1ccc(NC(=O)C2CCN(C(=O)c3cnn(-c4ccccc4)c3-n3cccc3)CC2)cc1C	TGFb SMAD3 inh inconclusive, ATXN2 expr inh inconclusive, ATXN viability inconclusive (no result: DRD3 antagonist)
CCC(C)N(C(=O)CSc1nc(C)nc2ccccc12)C1CCS(=O)(=O)C1 (configuration not stated)	ATXN viability inconclusive
COC(=O)c1cc2ccc(OC)cc2c2cc(OC)c(OC)cc12	ATXN2 expr inh inconclusive, DRD3 agonist 80, ATXN viability inconclusive
Cc1nc(-[n+]2nc(-c3ccncc3)nn2-c2ccccc2)sc1C	DRD3 antagonist -101.8, ATXN2 expr inh inconclusive, ATXN viability 14.1µM
O=C(Nc1cccc(/C=C/c2ccccn2)c1)c1ccc(-n2cncn2)c([N+](=O)[O-])c1	TGFb SMAD3 inh inconclusive, ATXN2 expr inh inconclusive, ATXN viability 18µM
CCN(C[C@H]1N[C@@](Cc2ccccc2)(C(=O)OC)[C@H]2C(=O)N(Cc3ccccc3)C(=O)[C@@H]12)C(=O)C1CCCCC1	DRD3 antagonist -57
NNC(=O)c1ccc(C(=O)N(c2ccccc2)c2ccccc2)cc1	none (no result: DRD3 antagonist, ATXN2 expr inh, DRD3 agonist, ATXN viability)
CC(=O)c1cccc(NC(=O)c2ccc([N+](=O)[O-])o2)c1	TGFb SMAD3 inh inconclusive, ATXN viability inconclusive
CCN1CCCC(CO)(Cc2ccccc2)C1 (configuration not stated)	none
